The campaign covered roughly 5,500 compounds. About 2,000 (36%) were called active. Not shown: some 18% with an inconclusive outcome. No stated cut-off is given here; in the data, active means normalized growth mostly below about 0.91 (no sharp cut-off); inconclusive means no clear call, values can overlap the other calls; inactive means mostly above about 0.92. The list shows a part of the results.
Assay: chemical genetic growth profiling, strain panel (AID 1159580);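 further: tested at 20 µM; growth read once vehicle control cultures reached saturation at 30 °C; 1 = growth at the plate median or of vehicle wells; lower values mean less growth of the strain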
Conditions: growth OD
[1] = S. cerevisiae deletion strains, locus YAL013W, strain DEP1, active compounds read low
[2] = S. cerevisiae deletion strains, locus YBR021W, strain FUR4, active compounds read low
[3] = S. cerevisiae deletion strains, locus YBR229C, strain ROT2, active compounds read low
[4] = S. cerevisiae deletion strains, locus YCL029C, strain bik1, active compounds read low
[5] = S. cerevisiae deletion strains, locus YDL035C, strain GPR1, active compounds read low
[6] = S. cerevisiae deletion strains, locus YDL074C, strain BRE1, active compounds read low
[7] = S. cerevisiae deletion strains, locus YDL101C, strain DUN1, active compounds read low
[8] = S. cerevisiae deletion strains, locus YDL185W, strain tfp1, active compounds read low
[9] = S. cerevisiae deletion strains, locus YDL192W, strain arf1, active compounds read low
[10] = S. cerevisiae deletion strains, locus YDR101C, strain arx1, active compounds read low
[11] = S. cerevisiae deletion strains, locus YDR150W, strain NUM1, active compounds read low
[12] = S. cerevisiae deletion strains, locus YDR162C, strain NBP2, active compounds read low
[13] = S. cerevisiae deletion strains, locus YDR318W, strain mcm21, active compounds read low
[14] = S. cerevisiae deletion strains, locus YDR388W, active compounds read low
[15] = S. cerevisiae deletion strains, locus YDR502C, strain sam2, active compounds read low
[16] = S. cerevisiae deletion strains, locus YEL061C, strain CIN8, active compounds read low
[17] = S. cerevisiae deletion strains, locus YER110C, active compounds read low
[18] = S. cerevisiae deletion strains, locus YER155C, strain BEM2, active compounds read low
[19] = S. cerevisiae deletion strains, locus YER167W, strain BCK2, active compounds read low
[20] = S. cerevisiae deletion strains, locus YGL078C, strain dbp3, active compounds read low
[21] = S. cerevisiae deletion strains, locus YGL086W, strain mad1, active compounds read low
[22] = S. cerevisiae deletion strains, locus YGL248W, strain PDE1, active compounds read low
[23] = S. cerevisiae deletion strains, locus YGR135W, strain pre9, active compounds read low
[24] = S. cerevisiae deletion strains, locus YGR229C, strain SMI1, active compounds read low
[25] = S. cerevisiae deletion strains, locus YGR252W, strain gcn5, active compounds read low
[26] = S. cerevisiae deletion strains, locus YHR030C, strain SLT2, active compounds read low
[27] = S. cerevisiae deletion strains, locus YHR079C, strain IRE1 (second series), active compounds read low
[28] = S. cerevisiae deletion strains, locus YHR094C, strain hxt1, active compounds read low
[29] = S. cerevisiae deletion strains, locus YHR129C, strain ARP1, active compounds read low
[30] = S. cerevisiae deletion strains, locus YHR200W, strain rpn10, active compounds read low
[31] = S. cerevisiae deletion strains, locus YIL066C, strain RNR3, active compounds read low
[32] = S. cerevisiae deletion strains, locus YIL073C, strain SPO22, active compounds read low
[33] = S. cerevisiae deletion strains, locus YIL125W, strain kgd1, active compounds read low
[34] = S. cerevisiae deletion strains, locus YIR030C, strain dcg1, active compounds read low
[35] = S. cerevisiae deletion strains, locus YJL095W, strain BCK1, active compounds read low
[36] = S. cerevisiae deletion strains, locus YJL134W, strain LCB3, active compounds read low
[37] = S. cerevisiae deletion strains, locus YJL168C, strain set2, active compounds read low
[38] = S. cerevisiae deletion strains, locus YJL187C, strain SWE1 (second series), active compounds read low
[39] = S. cerevisiae deletion strains, locus YJR043C, strain POL32, active compounds read low
[40] = S. cerevisiae deletion strains, locus YKL009W, strain mrt4, active compounds read low
[41] = S. cerevisiae deletion strains, locus YKL085W, strain MDH1 (second series), active compounds read low
[42] = S. cerevisiae deletion strains, locus YKL085W, strain MDH1, active compounds read low
[43] = S. cerevisiae deletion strains, locus YKR001C, strain vps1, active compounds read low
[44] = S. cerevisiae deletion strains, locus YLR039C, strain RIC1, active compounds read low
[45] = S. cerevisiae deletion strains, locus YLR058C, strain SHM2, active compounds read low
[46] = S. cerevisiae deletion strains, locus YLR102C, strain apc9, active compounds read low
[47] = S. cerevisiae deletion strains, locus YLR262C, strain YPT6, active compounds read low
[48] = S. cerevisiae deletion strains, locus YLR268W, strain sec22, active compounds read low
[49] = S. cerevisiae deletion strains, locus YLR330W, strain CHS5, active compounds read low
[50] = S. cerevisiae deletion strains, locus YLR342W, strain FKS1 (second series), active compounds read low
[51] = S. cerevisiae deletion strains, locus YLR371W, strain rom2, active compounds read low
[52] = S. cerevisiae deletion strains, locus YLR418C, strain cdc73, active compounds read low
[53] = S. cerevisiae deletion strains, locus YML016C, strain PPZ1, active compounds read low
[54] = S. cerevisiae deletion strains, locus YML032C, strain rad52, active compounds read low
[55] = S. cerevisiae deletion strains, locus YML124C, strain tub3, active compounds read low
[56] = S. cerevisiae deletion strains, locus YMR078C, strain ctf18, active compounds read low
[57] = S. cerevisiae deletion strains, locus YMR223W, strain ubp8, active compounds read low
[58] = S. cerevisiae deletion strains, locus YMR263W, strain SAP30, active compounds read low
[59] = S. cerevisiae deletion strains, locus YMR307W, strain GAS1, active compounds read low
[60] = S. cerevisiae deletion strains, locus YNL067W, strain RPL9B, active compounds read low
[61] = S. cerevisiae deletion strains, locus YNL153C, strain GIM3, active compounds read low
[62] = S. cerevisiae deletion strains, locus YNL233W, strain BNI4, active compounds read low
[63] = S. cerevisiae deletion strains, locus YNL250W, strain rad50, active compounds read low
[64] = S. cerevisiae deletion strains, locus YNL271C, strain bni1, active compounds read low
[65] = S. cerevisiae deletion strains, locus YNL298W, strain CLA4, active compounds read low
[66] = S. cerevisiae deletion strains, locus YNL307C, strain MCK1, active compounds read low
[67] = S. cerevisiae deletion strains, locus YNL322C, strain KRE1, active compounds read low
[68] = S. cerevisiae deletion strains, locus YNR052C, strain pop2, active compounds read low
[69] = S. cerevisiae deletion strains, locus YOL006C, strain TOP1, active compounds read low
[70] = S. cerevisiae deletion strains, locus YOL012C, strain htz1
[71] = S. cerevisiae deletion strains, locus YOL147C, strain pex11, active compounds read low
[72] = S. cerevisiae deletion strains, locus YOR061W, strain CKA2, active compounds read low
[73] = S. cerevisiae deletion strains, locus YOR069W, strain VPS5, active compounds read low
[74] = S. cerevisiae deletion strains, locus YOR136W, strain idh2, active compounds read low
[75] = S. cerevisiae deletion strains, locus YOR144C, strain elg1, active compounds read low
[76] = S. cerevisiae deletion strains, locus YOR184W, strain ser1, active compounds read low
[77] = S. cerevisiae deletion strains, locus YOR316C, strain cot1, active compounds read low
[78] = S. cerevisiae deletion strains, locus YPL055C, strain LGE1, active compounds read low
[79] = S. cerevisiae deletion strains, locus YPL241C, strain CIN2, active compounds read low
[80] = S. cerevisiae deletion strains, locus YPR119W, strain clb2, active compounds read low
[81] = S. cerevisiae deletion strains, locus YPR141C, strain kar3, active compounds read low
[82] = S. cerevisiae deletion strains, locus YPR163C, strain tif3, active compounds read low
[83] = S. cerevisiae deletion strains, locus YPR167C, strain met16, active compounds read low
[84] = S. cerevisiae deletion strains, strain wtn01, active compounds read low
[85] = S. cerevisiae strains, strain wild type, active compounds read low

Measured: normalized growth

CCCc1c(OCCCCc2nn[nH]n2)ccc(C(C)=O)c1O
inactive: [1] 1.01 | [2] 1.03 | [3] 1.01 | [4] 0.997 | [5] 1.02 | [6] 1.06 | [7] 1.02 | S. cerevisiae deletion strains, locus YDL134C, strain PPH21, active compounds read low 1.01 | [8] 0.968 | [9] 0.995 | [10] 0.991 | [11] 1.01 | [12] 1.01 | [13] 0.993 | [14] 0.993 | [15] 1.01 | [16] 1.01 | [17] 0.977 | [18] 1.01 | [19] 1.01 | [20] 0.996 | [21] 1 | [22] 1.01 | S. cerevisiae deletion strains, locus YGR078C, strain PAC10, active compounds read low 1.01 | [23] 1 | [24] 1.03 | [25] 0.934 | [26] 1.01 | [27] 0.992 | [28] 0.992 | [29] 1.01 | [30] 0.987 | [31] 1.02 | [32] 1.03 | [33] 1 | [34] 0.995 | [35] 1.02 | [36] 1.01 | [37] 0.993 | [38] 1.01 | [39] 0.984 | S. cerevisiae deletion strains, locus YJR075W, strain HOC1, active compounds read low 1.02 | [40] 1.02 | S. cerevisiae deletion strains, locus YKL068W, active compounds read low 0.999 | [41] 0.999 | [42] 0.999 | S. cerevisiae deletion strains, locus YKL190W, strain CNB1, active compounds read low 1.01 | [43] 0.957 | [44] 1.05 | [45] 1.01 | [46] 0.997 | [47] 1.08 | [48] 0.994 | [49] 1.01 | [50] 0.975 | [51] 0.989 | [52] 0.984 | [53] 1.01 | [54] 0.995 | [55] 0.996 | [56] 0.994 | [57] 0.991 | [58] 1.01 | [59] 1.01 | [60] 1.01 | S. cerevisiae deletion strains, locus YNL128W, strain TEP1, active compounds read low 1.01 | [61] 1.01 | [62] 1.01 | [63] 0.996 | [64] 0.997 | [65] 0.997 | [66] 0.993 | [67] 1.01 | [68] 0.981 | [69] 1.09 | [70] 1.54 | [71] 0.989 | [72] 1.01 | [73] 1 | [74] 0.986 | [75] 0.994 | [76] 0.992 | [77] 1 | [78] 1.03 | [79] 1 | [80] 0.992 | [81] 1.01 | [82] 0.986 | [83] 0.992 | [84] 0.993 | [85] 1.01

CCC1(O)CC2CN(CCc3c([nH]c4ccccc34)[C@@](C(=O)OC)(c3cc4c(cc3OC)N(C)C3[C@]45CCN4CC=C[C@@](CC)([C@@H](OC(C)=O)[C@]3(O)C(=O)OC)[C@H]45)C2)C1 (stereo not given in full)
inactive: S. cerevisiae deletion strains, locus YAL040C, strain CLN3, active compounds read low 1 | S. cerevisiae deletion strains, locus YCL061C, strain MRC1 (second series), active compounds read low 1 | [11] 1.01 | S. cerevisiae deletion strains, locus YDR363W, strain ESC2, active compounds read low 0.993 | S. cerevisiae deletion strains, locus YER002W, strain NOP16, active compounds read low 1.06 | [58] 0.996 | [59] 0.985 | S. cerevisiae deletion strains, locus YNL175C, strain NOP13, active compounds read low 1.02 | S. cerevisiae deletion strains, locus YNL197C, strain WHI3, active compounds read low 1.03 | S. cerevisiae deletion strains, locus YNL224C, strain SQS1, active compounds read low 1.04 | S. cerevisiae deletion strains, locus YOR083W, strain WHI5 (second series), active compounds read low 1.07 | [78] 1.01 | [79] 0.994

CC(=O)Oc1c(Cl)c(C)c2c(c1Cl)OC(=O)c1c(C)c(Cl)c(OC(C)=O)c(Cl)c1O2
inactive: [3] 1.02 | [5] 0.86 | [6] 0.79 | [7] 0.946 | [8] 1 | [13] 0.946 | [14] 0.932 | [16] 1.02 | [17] 0.992 | [19] 0.985 | [22] 0.926 | [23] 0.912 | [26] 0.922 | [27] 1.01 | [28] 1.01 | [29] 0.925 | [30] 0.966 | [31] 0.965 | [32] 1.03 | [33] 1.02 | [34] 0.934 | [35] 0.802 | [36] 1.04 | [37] 1.01 | [38] 0.913 | [39] 0.921 | [44] 0.715 | [45] 0.967 | [46] 1.01 | [47] 0.642 | [49] 0.922 | [50] 0.828 | [51] 1.01 | [53] 1.02 | [55] 1.02 | [56] 0.985 | [59] 0.613 | [62] 0.934 | [63] 0.98 | [64] 0.993 | [67] 1.02 | [69] 0.734 | [70] 1.44 | [72] 0.988 | [73] 0.972 | [74] 0.976 | [77] 1.01 | [80] 1.01 | [81] 1.07 | [83] 0.942 | [85] 0.977
active: [1] 0.895 | [2] 0.851 | [4] 0.853 | [9] 0.825 | [10] 0.883 | [12] 0.799 | [15] 0.878 | [18] 0.91 | [20] 0.856 | [21] 0.899 | [24] 0.65 | [25] 0.693 | [40] 0.678 | [41] 1.39 [resistant] | [42] 1.39 [resistant] | [43] 0.682 | [48] 0.847 | [52] 0.756 | [54] 0.853 | [57] 0.886 | [60] 0.846 | [61] 0.858 | [65] 0.866 | [66] 0.771 | [68] 0.754 | [71] 0.916 | [75] 0.903 | [76] 0.652 | [82] 0.736 | [84] 0.856
